Source: PubChem BioAssay
Where “and” joins values, the source holds several entries; their conditions need not be identical. Equal values may be shown once. Calls of active or inactive are those of the source. Unless noted, no stated cut-off is given here; in the data, active means inhibition above about 80%; inactive means the rest.

How the values were obtained:
[1] = sensitizers of A549 cells to miR-34 induction, primary screen, imaging, A549 dox-inducible miR-34, nuclei and caspase counts (AID 1347080;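 active means compounds whose cell count with miR-34 switched on is under 0.7 times the count with it off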); settings: A549 miR-34 inducible, Hoechst nuclei count, 48 h
[2] = survival rescue of mitochondrial mutant cells in low glucose, primary screen, MELAS cybrids, Rieske KO mouse fibroblasts, CellTiter-Glo (AID 1508586;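 active means mean z-score across replicates of 1.96 or higher in either the MELAS or the Rieske mutant cell line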;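 further: z relative to plate mean and SD of compound and empty wells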)
[3] = viability rescue of complex I mutant cybrids, primary screen, cell-based, galactose medium, ATP luminescence (AID 1645843;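 active means z-score of at least 1.8 in each of two replicates, scored against plate mean and spread of sample wells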;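 further: positive z means more ATP and so rescue of galactose-driven cybrid death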); settings: complex I mutant cybrid cells, 72 h, stronger effect = higher value
[4] = LFS_MB_P medulloblastoma growth inhibition, cell-based, chromothripsis tumors, cisplatin or BGB combos (AID 1671449); settings: LFS_MB_P medulloblastoma cells;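 further: cells exposed for 96 hours; 0% = vehicle DMSO and 100% = killing by high DMSO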
[5] = HDN33 neuroblastoma growth inhibition, cell-based, chromothripsis tumors, cisplatin or BGB combos (AID 1671450); settings: HDN33 neuroblastoma cells, stronger effect = higher value;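 further: cells exposed to compound for four days; 0% = vehicle DMSO and 100% = cell killing by high DMSO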
[6] = ICB984 medulloblastoma cell growth inhibition, synergistic combos for chromothripsis tumors, cisplatin or BGB combos (AID 1671451; call rule not given here;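 further: cells exposed for 96 hours before readout; 0% = vehicle DMSO and 100% = killing by high DMSO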); settings: ICB984 medulloblastoma cells, drug combinations, stronger effect = higher value
[7] = LFS_MB_1R medulloblastoma cell growth inhibition, synergistic combos for chromothripsis tumors, cisplatin or BGB combos (AID 1671452); settings: LFS_MB_1R medulloblastoma cells, stronger effect = higher value;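 further: cells exposed for 96 hours before readout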
[8] = HTB85 osteosarcoma cell growth inhibition, synergistic combos for chromothripsis tumors, BGB or cisplatin IC20 combos (AID 1671453); settings: HTB85 osteosarcoma cells, drug combinations, stronger effect = higher value;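 further: cells exposed for 96 hours before readout; 0% = vehicle DMSO and 100% = high DMSO killing control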
[9] = CRL2098 osteosarcoma cell growth inhibition, synergistic combos for chromothripsis tumors, BGB or cisplatin IC20 combos (AID 1671454); settings: CRL2098 osteosarcoma cells, drug combinations, stronger effect = higher value;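 further: cells exposed for 96 h before readout; 0% = vehicle DMSO and 100% = killing by high DMSO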
[10] = HD-MB03 medulloblastoma cell growth inhibition, synergistic combos for chromothripsis tumors, BGB or cisplatin IC20 combos (AID 1671455; in the data active means inhibition above about 83%;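 further: 0% = vehicle DMSO and 100% = high DMSO as cytotoxic control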); settings: HD-MB03 medulloblastoma cells, stronger effect = higher value
[11] = UWB1.289 ovarian carcinoma cell growth inhibition, synergistic combos for chromothripsis tumors, BGB or cisplatin combos (AID 1671456); settings: UWB1.289 ovarian carcinoma cells, stronger effect = higher value;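 further: cells exposed to compound for four days; 0% = vehicle DMSO and 100% = killing by high DMSO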
[12] = LFS_MB_2R medulloblastoma cell growth inhibition, synergistic combos for chromothripsis tumors, cisplatin combos (AID 1671457); settings: LFS_MB_2R medulloblastoma cells, stronger effect = higher value;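 further: cells exposed to compound for four days before readout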
[13] = MDA-MB-436 breast carcinoma cell growth inhibition, synergistic combos for chromothripsis tumors, BGB or cisplatin combos (AID 1671458; call rule not given here;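 further: cells exposed for 96 hours; 0% = vehicle DMSO and 100% = killing by high DMSO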); settings: MDA-MB-436 breast carcinoma growth inhibition, drug combinations, stronger effect = higher value
[14] = UWB1.289_BRCA1 ovarian cancer growth, cell-based, BGB or cisplatin combinations (AID 1671459); settings: UWB1.289 BRCA1 ovarian carcinoma, drug combinations, stronger effect = higher value
[15] = human astrocyte viability loss, single and combined drugs, cytotoxicity control for chromothriptic childhood tumor combination screen, cell-based, BGB or cisplatin IC20 combos (AID 1671460); settings: Human astrocytes, drug combinations, stronger effect = higher value;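 further: cells exposed to compounds for 96 hours before viability readout; 0% = vehicle and 100% = killing control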
[16] = growth inhibition of BT084 medulloblastoma cells, cell-based, ICGC_MB145, cisplatin and BGB IC40 combos (AID 1671461); settings: drug combinations, stronger effect = higher value;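 further: cells exposed to drugs for 96 hours; 0% = vehicle DMSO and 100% = high DMSO full killing control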
[17] = growth inhibition of RCMB18 medulloblastoma cells, cell-based, cisplatin and BGB IC40 combos (AID 1671462); settings: stronger effect = higher value;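 further: cells exposed to compound for four days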
[18] = growth inhibition of CRL1545 osteosarcoma cells, cell-based, cisplatin and BGB IC20 combos (AID 1671464); settings: stronger effect = higher value;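 further: cells exposed to compound for 96 hours before readout; 0% = vehicle DMSO and 100% = high DMSO killing control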
[19] = stronger effect = lower value, cell number ratio, induced over uninduced
[20] = measured here: relative caspase fold change +Dox/-Dox
[21] = measured here: total cells with miR-34 induction, stronger effect = lower value
[22] = measured here: total cells without miR-34 induction
[23] = MELAS cybrid survival, CellTiter-Glo 48 h, stronger effect = higher value
[24] = Rieske KO mouse fibroblast survival, CellTiter-Glo 72 h
[25] = measured here: combination with BGB IC40, at 0.05 µM
[26] = measured here: with BGB IC20 combination, at 0.5 µM
[27] = measured here: with cisplatin IC20 combination, at 0.5 µM
[28] = measured here: combination with cisplatin, at 0.5 µM
[29] = measured here: combination with cisplatin, at 5 µM

## c1ccc(CN2CCC(Nc3ncnc4sccc34)CC2)nc1
[1]; [19]
  fold change: 0.895 (inactive)
[1]; [20]
  fold change: 1.42
[1]; [21]
  cell count: 5240
[1]; [22]
  cell count: 5860
[2]; [23]
  z-score: -0.277 (inactive)
[2]; [24]
  z-score: -0.421
[3]
  z-score: -0.58 (inactive)

## O=c1[nH]cnc2c1ncn2C1CCC(CO)O1 (stereo unspecified)
[1]; [19]
  fold change: 0.874 (inactive) and 0.873 (inactive)
[1]; [20]
  fold change: 1.69 and 1.3
[1]; [21]
  cell count: 9660 and 7790
[1]; [22]
  cell count: 11100 and 8920
[2]; [23]
  z-score: -0.36 (inactive)
[2]; [24]
  z-score: 0.371
[3]
  z-score: 0.465 (inactive)
[4]; at 0.5 µM, stronger effect = higher value
  inhibition: -32.9% (inactive)
[4]; measured here: combination with BGB IC20, at 0.005 µM
  inhibition: -16.1%
[4]; measured here: combination with BGB IC40, at 0.005 µM
  inhibition: -29.5%
[4]; [25]
  inhibition: -24.5%
[4]; measured here: combination with cisplatin, at 0.5 µM, stronger effect = higher value
  inhibition: -38.2%
[4]; measured here: combination with cisplatin, at 5 µM, stronger effect = higher value
  inhibition: -16.6%
[5]; BGB combo, at 5 µM
  inhibition: -15.1%
[5]; at 0.5 µM
  inhibition: -10.3% (inactive)
[5]; cisplatin combo, at 5 µM
  inhibition: 0.055%
[5]; [26]
  inhibition: -9.52%
[5]; [27]
  inhibition: -5.77%
[5]; single agent, at 5 µM
  inhibition: -6.37%
[6]; BGB IC20 combo, at 0.005 µM
  inhibition: 3.8%
[6]; BGB IC40 combo, at 0.005 µM
  inhibition: -17.3%
[6]; BGB IC40 combo, at 0.05 µM
  inhibition: -42.9%
[6]; at 0.5 µM
  inhibition: -12.4% (inactive)
[6]; cisplatin combo, at 0.05 µM
  inhibition: -46.9%
[6]; cisplatin combo, at 0.5 µM
  inhibition: -0.57%
[6]; cisplatin combo, at 5 µM
  inhibition: -45.9%
[6]; measured here: 5 uM single agent, at 5 µM
  inhibition: -17.3%
[7]; at 0.5 µM
  inhibition: -24.1% (inactive)
[7]; [25]
  inhibition: -1.26%
[7]; [28]
  inhibition: -27.1%
[7]; [29]
  inhibition: -51.2%
[8]; at 0.5 µM
  inhibition: 0.13% (inactive)
[8]; measured here: with BGB IC20, at 0.5 µM
  inhibition: -29.8%
[8]; measured here: with BGB IC20, at 5 µM
  inhibition: -39.1%
[8]; measured here: with cisplatin IC20, at 0.5 µM
  inhibition: 5.05%
[8]; measured here: with cisplatin IC20, at 5 µM
  inhibition: -50%
[8]; single agent, at 5 µM
  inhibition: -11.3%
[9]; at 0.5 µM
  inhibition: -44.8% (inactive)
[9]; measured here: combination with BGB at IC20, at 0.5 µM
  inhibition: -57.1%
[9]; measured here: combination with cisplatin at IC20, at 0.5 µM
  inhibition: -26.9%
[10]; at 0.5 µM
  inhibition: -5.57% (inactive)
[10]; measured here: combo with BGB at IC20, at 0.5 µM
  inhibition: 0.583%
[10]; measured here: combo with cisplatin at IC20, at 0.5 µM
  inhibition: -5.27%
[11]; at 0.5 µM
  inhibition: -1.68% (inactive)
[11]; measured here: inhibition with BGB combination, at 0.05 µM
  inhibition: -32%
[11]; measured here: inhibition with cisplatin combination, at 0.05 µM
  inhibition: -6.01%
[12]; at 0.5 µM
  inhibition: -19.9% (inactive)
[12]; [28]
  inhibition: -27.6%
[12]; [29]
  inhibition: -58%
[13]; at 0.5 µM
  inhibition: -28.3% (inactive)
[13]; measured here: BGB combination, at 0.5 µM
  inhibition: -25.6%
[13]; measured here: BGB combination, at 5 µM
  inhibition: -24.3%
[13]; measured here: cisplatin combination, at 0.5 µM
  inhibition: -38.2%
[13]; measured here: cisplatin combination, at 5 µM
  inhibition: -39%
[14]; BGB combination, concentration series, at 5 µM
  inhibition: -6.99%
[14]; at 0.5 µM
  inhibition: -4.59% (inactive)
[14]; cisplatin combination, concentration series, at 5 µM
  inhibition: 5.72%
[15]; at 0.5 µM
  inhibition: 4.8% (inactive)
[15]; measured here: combo with BGB IC20, at 0.5 µM
  inhibition: -5.94%
[15]; measured here: combo with cisplatin IC20, at 0.5 µM
  inhibition: 2.75%
[16]; at 0.5 µM
  inhibition: -19.3% (inactive)
[16]; cisplatin combination, at 0.5 µM
  inhibition: 2.66%
[16]; cisplatin combination, at 5 µM
  inhibition: 7.38%
[16]; measured here: BGB IC40 combination 0.05 uM, at 0.05 µM
  inhibition: 1%
[16]; single agent, at 5 µM
  inhibition: -10.4%
[17]; at 0.5 µM
  inhibition: -28.1% (inactive)
[17]; cisplatin combo, at 5 µM
  inhibition: -8.55%
[17]; measured here: BGB IC40 combination, at 0.05 µM
  inhibition: 12.3%
[17]; [28]
  inhibition: -23.6%
[17]; single agent, at 5 µM
  inhibition: -21%
[18]; at 0.5 µM
  inhibition: -13.6% (inactive)
[18]; [26]
  inhibition: 0.279%
[18]; [27]
  inhibition: -23.2%
[18]; single agent, at 0.05 µM
  inhibition: -52.8%
[18]; single agent, at 5 µM
  inhibition: -4.43%

## Cc1ccc(NC(=O)NCCSCc2ccc(CN(C)C)o2)cc1Cl
[1]; [19]
  fold change: 0.882 (inactive)
[1]; [20]
  fold change: 0.585
[1]; [21]
  cell count: 6630
[1]; [22]
  cell count: 7520
[2]; [23]
  z-score: 0.133 (inactive)
[2]; [24]
  z-score: -0.401
[3]
  z-score: -1.04 (inactive)

## Cc1csc(CNC(=O)Cc2csc(-c3ccccc3)n2)n1
[1]; [19]
  fold change: 0.931 (inactive)
[1]; [20]
  fold change: 1.12
[1]; [21]
  cell count: 8110
[1]; [22]
  cell count: 8710
[2]; [23]
  z-score: 0.125 (inactive)
[2]; [24]
  z-score: 0.0782
[3]
  z-score: -0.44 (inactive)

## O=C(Cc1noc2ccccc12)NCCOc1cccnc1
[1]; [19]
  fold change: 0.924 (inactive)
[1]; [20]
  fold change: 1.95
[1]; [21]
  cell count: 9890
[1]; [22]
  cell count: 10700
[2]; [23]
  z-score: -0.132 (inactive)
[2]; [24]
  z-score: -0.425
[3]
  z-score: -0.56 (inactive)

## c1ccc2c(CCc3ccncc3)c[nH]c2c1
[1]; [19]
  fold change: 0.863 (inactive)
[1]; [20]
  fold change: 0.826
[1]; [21]
  cell count: 7350
[1]; [22]
  cell count: 8520
[2]; [23]
  z-score: 1.96 (inactive)
[2]; [24]
  z-score: -0.242
[3]
  z-score: -0.71 (inactive)

## COc1ccc(S(=O)(=O)N2CCN(S(=O)(=O)c3ccc4c(c3)OCCO4)CC2)cc1
[1]; [19]
  fold change: 0.881 (inactive)
[1]; [20]
  fold change: 0.373
[1]; [21]
  cell count: 8270
[1]; [22]
  cell count: 9390
[2]; [23]
  z-score: -0.316 (inactive)
[2]; [24]
  z-score: -0.269
[3]
  z-score: 0.51 (inactive)

## O=C(O)CCC(=O)Nc1ccc(Br)cn1
[1]; [19]
  fold change: 0.858 (inactive)
[1]; [20]
  fold change: 0.548
[1]; [21]
  cell count: 8810
[1]; [22]
  cell count: 10300
[2]; [23]
  z-score: 0.399 (inactive)
[2]; [24]
  z-score: -0.113
[3]
  z-score: 0.275 (inactive)

## Nc1nc2ccccc2c(=O)[nH]1
[1]; [19]
  fold change: 0.901 (inactive)
[1]; [20]
  fold change: 0.247
[1]; [21]
  cell count: 8880
[1]; [22]
  cell count: 9860
[2]; [23]
  z-score: 0.855 (inactive)
[2]; [24]
  z-score: -0.798
[3]
  z-score: 0.65 (inactive)
